The text below walks through data of PubChem BioAssay (NCI).

Values joined by “and” are separate entries in the source; they are usually repeats but may differ in a detail not shown here. Equal values may be shown once. About 79,000 compounds went through this panel and 15% of them were active in at least one assay; those are over-represented in the sample as a whole. More than one record can exist for a structure, and the calls need not agree. Active and inactive are the calls of the source. No stated cut-off is given here; in the data, active means growth inhibition above about 70%; inactive means the rest.

Experiment [1] is described as follows: NCI Yeast Anticancer Drug Screen. Data for the rad50 strain (AID 155).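 Further: 0% = growth of vehicle-only cultures of the same strain.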 Particulars: S. cerevisiae rad50 strain growth inhibition, stronger effect = higher value. The method in brief: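 DNA repair mutant yeast, compound exposure, growth read-out; inhibition is taken relative to vehicle.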
Experiment [2] is described as follows: NCI Yeast Anticancer Drug Screen. Data for the mec2-1 strain (AID 157). Particulars: S. cerevisiae mec2-1 strain, stronger effect = higher value. Summed up:
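Test agents were screened against the mec2-1 yeast strain, with defined DNA repair or cell cycle alteration. Growth was scored as inhibition against vehicle-only controls.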

Experiment [3] in a line: NCI Yeast Anticancer Drug Screen. Data for the sgs1 mgt1 strain (AID 161).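 Further: 0% = growth of cultures given vehicle only.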 The settings on record: S. cerevisiae sgs1 mgt1 strain, stronger effect = higher value. Summed up: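 Genetically altered yeast, compound exposure, growth inhibition relative to vehicle.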
Experiment [4] in a line: NCI Yeast Anticancer Drug Screen. Data for the cln2 rad14 strain (AID 165).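 Further: 0% = growth equal to vehicle treated cultures.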 The settings on record: S. cerevisiae cln2 rad14 strain, stronger effect = higher value. The method in brief: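 Growth of compound-exposed yeast (cln2 rad14 genotype) measured and expressed as inhibition relative to vehicle.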
Experiment [5] is described as follows: NCI Yeast Anticancer Drug Screen. Data for the bub3 strain (AID 167). Particulars: S. cerevisiae bub3 mutant strain, stronger effect = higher value. The method in brief: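 In this screen, a yeast mutant lacking normal mitotic checkpoint function is challenged with compound. Relative growth versus vehicle gives the inhibition value.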
The nature of experiment [6]: NCI Yeast Anticancer Drug Screen. Data for the mlh1 rad18 strain (AID 175). Particulars: S. cerevisiae mlh1 rad18 strain growth inhibition, stronger effect = higher value. The method in brief:
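In this whole-cell yeast screen, a strain with altered DNA damage repair is challenged with compound, and its growth is measured against matched vehicle-treated controls.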

Where [7] appears, read: at 5.0 µM (retest, dose inferred, filed as 0.5).
The mark [8] stands for this setting: at 50.0 µM (retest, dose inferred, filed as 5.0).

Turning to `ON=C(Cc1ccccc1)Cc1ccccc1`, the growth inhibition in experiment [1] (setting [7]) was 7% (inactive); in experiment [1] (setting [8]) it was -7% (inactive); in experiment [1] (at 50.0 µM), 20.4% (inactive) and 1.3% (inactive); in experiment [2] (setting [7]), -4% (inactive); in experiment [2] (setting [8]), -8% (inactive); in experiment [2] (at 50.0 µM), 5.7% (inactive) and -6.9% (inactive). The growth inhibition in experiment [3] (setting [7]) is 1% (inactive); in experiment [3] (setting [8]), 34% (inactive); in experiment [3] (at 50.0 µM) it was 23.2% (inactive) and 82.5% (active); in experiment [4] (setting [7]), 2% (inactive); in experiment [4] (setting [8]), -8% (inactive); in experiment [4] (at 50.0 µM), 46.2% (inactive) and -4.6% (inactive). Further, the growth inhibition in experiment [5] (setting [7]) is -83% (inactive); in experiment [5] (setting [8]) it was -3% (inactive); in experiment [5] (at 50.0 µM), -2.8% (inactive) and 17.2% (inactive); in experiment [6] (setting [7]), 1% (inactive); in experiment [6] (setting [8]), 9% (inactive); in experiment [6] (at 50.0 µM) it was 61.8% (inactive) and 27.9% (inactive).

For the compound `c1ccc(C(c2ccccc2)n2ccnc2)cc1`, the growth inhibition was -95% (inactive) in experiment [1] (setting [7]); -13% (inactive) in experiment [1] (setting [8]); 76.2% (active) in experiment [1] (at 50.0 µM); -11% (inactive) in experiment [2] (setting [7]); 18% (inactive) in experiment [2] (setting [8]); 60% (inactive) in experiment [2] (at 50.0 µM). Further, the growth inhibition in experiment [3] (setting [7]) was -23% (inactive); in experiment [3] (setting [8]), 37% (inactive); in experiment [3] (at 50.0 µM) it was 43.5% (inactive); in experiment [4] (setting [7]) it was -27% (inactive); in experiment [4] (setting [8]) it was -21% (inactive); in experiment [4] (at 50.0 µM), 66.6% (inactive). The growth inhibition in experiment [5] (setting [7]) was -57% (inactive); in experiment [5] (setting [8]) it was 2% (inactive); in experiment [5] (at 50.0 µM), 59.4% (inactive); in experiment [6] (setting [7]), -72% (inactive); in experiment [6] (setting [8]), 1% (inactive); in experiment [6] (at 50.0 µM), 80.7% (active).

Consider `c1ccc(-c2nc3ccccc3[nH]2)cc1`, for which the growth inhibition in experiment [1] (setting [7]) is 1% (inactive); in experiment [1] (setting [8]), 28% (inactive); in experiment [1] (at 50.0 µM), 6.4% (inactive) and 34.6% (inactive); in experiment [2] (setting [7]) it was -3% (inactive); in experiment [2] (setting [8]), 19% (inactive); in experiment [2] (at 50.0 µM) it was -5.55% (inactive) and 5.3% (inactive). Also, the growth inhibition in experiment [3] (setting [7]) was -11% (inactive); in experiment [3] (setting [8]) it was 29% (inactive); in experiment [3] (at 50.0 µM), -8.85% (inactive) and 1% (inactive); in experiment [4] (setting [7]), 4% (inactive); in experiment [4] (setting [8]) it was 39% (inactive); in experiment [4] (at 50.0 µM), -50.4% (inactive) and -4.4% (inactive). The growth inhibition is 0% (inactive) in experiment [5] (setting [7]); 24% (inactive) in experiment [5] (setting [8]); -13.2% (inactive) and -5.15% (inactive) in experiment [5] (at 50.0 µM); 0% (inactive) in experiment [6] (setting [7]); 74% (active) in experiment [6] (setting [8]); -0.55% (inactive) and 43% (inactive) in experiment [6] (at 50.0 µM).

On to `Cc1ccc(C(C)C)c2c1CN(CCN1COc3c(C(C)C)ccc(C)c3C1)CO2`, for which the growth inhibition in experiment [1] (setting [7]) was -3% (inactive); in experiment [1] (setting [8]), 2% (inactive); in experiment [1] (at 50.0 µM), -3.9% (inactive); in experiment [2] (setting [7]) it was 0% (inactive); in experiment [2] (setting [8]) it was 3% (inactive); in experiment [2] (at 50.0 µM) it was 6.8% (inactive). Besides, the growth inhibition in experiment [3] (setting [7]) is -3% (inactive); in experiment [3] (setting [8]) it was -1% (inactive); in experiment [3] (at 50.0 µM), -13.8% (inactive); in experiment [4] (setting [7]), -4% (inactive); in experiment [4] (setting [8]) it was 1% (inactive); in experiment [4] (at 50.0 µM) it was -11.2% (inactive). Moreover, the growth inhibition in experiment [5] (setting [7]) was -1% (inactive); in experiment [5] (setting [8]) it was -2% (inactive); in experiment [5] (at 50.0 µM) it was -2.95% (inactive); in experiment [6] (setting [7]), -1% (inactive); in experiment [6] (setting [8]), 4% (inactive); in experiment [6] (at 50.0 µM), -8.65% (inactive).

For `CCOCc1ccccc1C(O)(c1ccc(OC)cc1)c1ccc(OC)cc1`, the growth inhibition was 5% (inactive) and 1% (inactive) in experiment [1] (setting [7]); 2% (inactive) and 1% (inactive) in experiment [1] (setting [8]); 48.3% (inactive) and 78.8% (active) in experiment [1] (at 50.0 µM); 2% (inactive) and 6% (inactive) in experiment [2] (setting [7]); 9% (inactive) and 11% (inactive) in experiment [2] (setting [8]); 33.4% (inactive) and 72.5% (active) in experiment [2] (at 50.0 µM). In addition, the growth inhibition in experiment [3] (setting [7]) is 6% (inactive) and -2% (inactive); in experiment [3] (setting [8]) it was 10% (inactive) and 21% (inactive); in experiment [3] (at 50.0 µM) it was 60.5% (inactive) and 77.2% (active); in experiment [4] (setting [7]), 3% (inactive) and 5% (inactive); in experiment [4] (setting [8]), 3% (inactive) and 7% (inactive); in experiment [4] (at 50.0 µM) it was 67% (inactive) and 94.2% (active). The growth inhibition in experiment [5] (setting [7]) is 3% (inactive) and 14% (inactive); in experiment [5] (setting [8]), 33% (inactive) and 61% (inactive); in experiment [5] (at 50.0 µM), 76.5% (active) and 95.8% (active); in experiment [6] (setting [7]), 3% (inactive) and 5% (inactive); in experiment [6] (setting [8]), -26% (inactive) and 41% (inactive); in experiment [6] (at 50.0 µM) it was 74% (active) and 82.8% (active).

`C=CCc1c2c(ccc(=O)c1O)-c1c(cc(OC)c(OC)c1OC)CCC2NC(C)=O` (stereo unspecified): the growth inhibition is -3% (inactive) in experiment [1] (setting [7]); 94% (active) in experiment [1] (setting [8]); 70.3% (active) in experiment [1] (at 50.0 µM); 4% (inactive) in experiment [2] (setting [7]); 98% (active) in experiment [2] (setting [8]); 60.5% (inactive) in experiment [2] (at 50.0 µM). The growth inhibition in experiment [3] (setting [7]) was -20% (inactive); in experiment [3] (setting [8]), 70% (active); in experiment [3] (at 50.0 µM), 64.6% (inactive); in experiment [4] (setting [7]), -12% (inactive); in experiment [4] (setting [8]), 93% (active); in experiment [4] (at 50.0 µM), 72% (active). For the same compound, the growth inhibition was -13% (inactive) in experiment [5] (setting [7]); 97% (active) in experiment [5] (setting [8]); 53.3% (inactive) in experiment [5] (at 50.0 µM); 8% (inactive) in experiment [6] (setting [7]); 97% (active) in experiment [6] (setting [8]); 67% (inactive) in experiment [6] (at 50.0 µM).

Consider `c1cc2c3c(c1)ccc1cccc(c13)COC2`, for which the growth inhibition in experiment [1] (setting [7]) was -21% (inactive) and -2% (inactive); in experiment [1] (setting [8]), 10% (inactive) and 85% (active); in experiment [1] (at 50.0 µM), 86.3% (active) and 98% (active); in experiment [2] (setting [7]), -6% (inactive) and 9% (inactive); in experiment [2] (setting [8]) it was -8% (inactive) and 75% (active); in experiment [2] (at 50.0 µM), 51.1% (inactive) and 96.7% (active). Besides, the growth inhibition in experiment [3] (setting [7]) is -4% (inactive) and -10% (inactive); in experiment [3] (setting [8]), 20% (inactive) and 58% (inactive); in experiment [3] (at 50.0 µM), 47.5% (inactive) and 95.8% (active); in experiment [4] (setting [7]), -42% (inactive) and 4% (inactive); in experiment [4] (setting [8]), -7% (inactive) and 27% (inactive); in experiment [4] (at 50.0 µM), 69.2% (inactive) and 96.5% (active). Besides, the growth inhibition is -13% (inactive) and -12% (inactive) in experiment [5] (setting [7]); 10% (inactive) and 65% (inactive) in experiment [5] (setting [8]); 88.2% (active) and 94.9% (active) in experiment [5] (at 50.0 µM); -19% (inactive) and -11% (inactive) in experiment [6] (setting [7]); 9% (inactive) and 89% (active) in experiment [6] (setting [8]); 56.5% (inactive) and 98.2% (active) in experiment [6] (at 50.0 µM).
